# Test results from PubChem BioAssay (NCATS).
# “And” between values parts separate entries of the source, which are not always exact repeats. Identical values can stand only once. Inconclusive results are not listed. Entries that show only a call come without a potency. The source made the active and inactive calls. Unless noted, the call rests on the fitted dose curve; in most records, active means well fitted curve in the direction sought with a large enough effect; inconclusive means small, poorly fitted or top-dose-only effect, or another doubt; inactive means no such curve, though single readings can be large; an effect the other way counts as inactive or inconclusive.
# Legend:
# [1] = target: Cytochrome P450 3A4 (Homo sapiens) (UniProt P08684); assay: qHTS Assay for Activators of Cytochrome P450 3A4 (AID 885); further: nearly all actives have a fitted effect of over 65% in size
# Sequence of Cytochrome P450 3A4 (Homo sapiens) (P08684 whole entry, looked up): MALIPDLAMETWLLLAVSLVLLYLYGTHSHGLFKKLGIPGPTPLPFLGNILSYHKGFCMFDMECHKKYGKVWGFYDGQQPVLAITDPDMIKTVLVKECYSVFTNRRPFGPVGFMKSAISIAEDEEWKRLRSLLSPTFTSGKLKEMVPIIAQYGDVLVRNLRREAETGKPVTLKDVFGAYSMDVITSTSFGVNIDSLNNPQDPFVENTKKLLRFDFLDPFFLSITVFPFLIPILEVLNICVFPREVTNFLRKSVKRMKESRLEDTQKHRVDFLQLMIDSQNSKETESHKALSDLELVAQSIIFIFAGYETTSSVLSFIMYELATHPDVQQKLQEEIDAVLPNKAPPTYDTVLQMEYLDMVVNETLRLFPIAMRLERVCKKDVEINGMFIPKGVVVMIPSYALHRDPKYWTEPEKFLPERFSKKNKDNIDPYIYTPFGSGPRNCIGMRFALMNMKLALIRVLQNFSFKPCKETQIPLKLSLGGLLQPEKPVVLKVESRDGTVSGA
# Method in brief: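 Using 20nM recombinant human CYP3A4 in potassium phosphate (200mM), substrate Luciferin-PPXE at 25uM, luminescent luciferin detection followed a 60-min RT NADPH reaction; data scaled to 57 uM ketoconazole.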
# [2] = target: Ubiquitin carboxyl-terminal hydrolase 1 (Homo sapiens) (UniProt O94782); assay: Inhibitors of USP1/UAF1: Pilot qHTS (AID 504865);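 further: rhodamine fluorescence freed from ubiquitin-rhodamine substrate followed over time; top concentration of the series differs between compounds; nearly all actives have a fitted effect of over 35% in size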
# Sequence of Ubiquitin carboxyl-terminal hydrolase 1 (Homo sapiens) (O94782 whole entry, looked up): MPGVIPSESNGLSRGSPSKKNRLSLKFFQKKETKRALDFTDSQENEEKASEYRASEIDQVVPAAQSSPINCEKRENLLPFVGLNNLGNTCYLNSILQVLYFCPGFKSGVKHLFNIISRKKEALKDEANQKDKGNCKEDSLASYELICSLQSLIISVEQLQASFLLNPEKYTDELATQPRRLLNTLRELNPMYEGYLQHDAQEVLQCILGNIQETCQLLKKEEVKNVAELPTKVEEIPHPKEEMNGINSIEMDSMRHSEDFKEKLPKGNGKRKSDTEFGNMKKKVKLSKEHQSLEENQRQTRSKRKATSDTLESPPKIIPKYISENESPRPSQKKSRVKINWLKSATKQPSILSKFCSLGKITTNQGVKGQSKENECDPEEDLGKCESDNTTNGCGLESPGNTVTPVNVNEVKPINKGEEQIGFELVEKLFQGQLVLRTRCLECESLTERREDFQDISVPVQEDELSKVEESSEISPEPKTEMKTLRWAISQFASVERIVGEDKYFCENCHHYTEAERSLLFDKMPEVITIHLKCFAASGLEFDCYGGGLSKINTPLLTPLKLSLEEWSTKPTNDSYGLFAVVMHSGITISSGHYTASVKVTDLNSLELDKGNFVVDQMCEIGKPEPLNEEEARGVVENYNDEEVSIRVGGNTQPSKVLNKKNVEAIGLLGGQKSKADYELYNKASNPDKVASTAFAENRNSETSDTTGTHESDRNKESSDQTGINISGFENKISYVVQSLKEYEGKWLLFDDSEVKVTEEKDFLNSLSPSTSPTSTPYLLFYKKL
# Method in brief: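 1nM USP1/UAF1 + cpd, 15 min RT; start w/ Ub-Rho 150nM final; kinetic FL 480/540 nm, 6 reads q60 s. Buffer 50mM HEPES pH 7.8, 0.5mM EDTA, 1mM TCEP, 0.01% Tween-20, 0.1 mg/ml BSA.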
# [3] = target: DNA dC->dU-editing enzyme APOBEC-3G (Homo sapiens) (UniProt Q9HC16); assay: qHTS for inhibitors of Vif-A3G interactions: Validation (AID 588379)
# Sequence of DNA dC->dU-editing enzyme APOBEC-3G (Homo sapiens) (Q9HC16 whole entry, looked up): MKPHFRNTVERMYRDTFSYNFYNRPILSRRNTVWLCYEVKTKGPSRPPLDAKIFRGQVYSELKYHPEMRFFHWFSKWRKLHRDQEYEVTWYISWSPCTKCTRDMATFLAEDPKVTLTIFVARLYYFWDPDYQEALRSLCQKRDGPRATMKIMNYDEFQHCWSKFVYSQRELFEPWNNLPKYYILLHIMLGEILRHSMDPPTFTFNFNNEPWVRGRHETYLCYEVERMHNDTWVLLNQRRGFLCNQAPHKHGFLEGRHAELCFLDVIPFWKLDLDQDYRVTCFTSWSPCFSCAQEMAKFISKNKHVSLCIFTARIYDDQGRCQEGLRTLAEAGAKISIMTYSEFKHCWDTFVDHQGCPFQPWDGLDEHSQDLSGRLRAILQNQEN
# Method in brief: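 Yellow fluorescence (Ex 488, Em 500-530) of Vif-coexpressing HeLa A3G-eYFP cells, scanned by Acumen cytometer, reports blocked A3G degradation. Cells plated at 700/well overnight at 37 deg C before compound addition, then a further overnight compound incubation at 37 deg C.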
# [4] = system: Zika virus NS2B-NS3 protease; assay: Primary screen GU AMC qHTS for Zika virus inhibitors (AID 1347154); further: nearly all actives have a fitted effect of over 70% in size
# Method in brief: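 Unlinked Zika NS2B hydrophilic domain–NS3 protease complex at 25 nM in 10 mM Tris-HCl pH 8.0, 0.01% Tween 20, with an AMC peptide substrate. Fluorescence change (340/450 nm) over 15 min at room temperature, normalized to controls, fitted to 4-parameter Hill.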
# [5] = Primary qHTS for small molecule stabilizers of the endoplasmic reticulum resident proteome: Secreted ER Calcium Modulated Protein (SERCaMP) assay (AID 1508630)
# Method in brief: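 The SH-SY5Y reporter protocol was run at 3 concentrations up to 38.3 uM (primary) or 11 concentrations (follow-up): 16 h compound, 100 nM thapsigargin for 4 h, then extracellular luciferase luminescence.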
# [6] = target: Mitogen-activated protein kinase 10 (Mus musculus) (UniProt Q61831); assay: JNK3 AlphaScreen Assay (AID 530; active means well fitted curve in either direction with a large enough effect, not every such curve was filed as active;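 further: kinase came from lysate of stimulated human HepG2 cells; signal reports phosphorylation of biotinylated GST-cJun 1-79 at Ser73 with 10 µM ATP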)
# Method in brief: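 HepG2 lysate (IL-1b/TNFa pre-activated) + biotin-GST-cJun 1-79 + anti-pSer73 cJun; cpd titration, 15 min RT; ATP 10 uM start; Tris pH 7.6, MgCl2, DTT, vanadate; beads in EDTA buffer; AlphaScreen.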
# [7] = target: 3',5'-cyclic-AMP phosphodiesterase 4B (Homo sapiens) (UniProt Q07343); assay: qHTS Assay for Inhibitors of PDE-IV (AID 607; active means well fitted activation curve with a large enough effect in the main read-out, with a control signal flat, not every such curve was filed as active)
# Sequence of 3',5'-cyclic-AMP phosphodiesterase 4B (Homo sapiens) (Q07343 whole entry, looked up): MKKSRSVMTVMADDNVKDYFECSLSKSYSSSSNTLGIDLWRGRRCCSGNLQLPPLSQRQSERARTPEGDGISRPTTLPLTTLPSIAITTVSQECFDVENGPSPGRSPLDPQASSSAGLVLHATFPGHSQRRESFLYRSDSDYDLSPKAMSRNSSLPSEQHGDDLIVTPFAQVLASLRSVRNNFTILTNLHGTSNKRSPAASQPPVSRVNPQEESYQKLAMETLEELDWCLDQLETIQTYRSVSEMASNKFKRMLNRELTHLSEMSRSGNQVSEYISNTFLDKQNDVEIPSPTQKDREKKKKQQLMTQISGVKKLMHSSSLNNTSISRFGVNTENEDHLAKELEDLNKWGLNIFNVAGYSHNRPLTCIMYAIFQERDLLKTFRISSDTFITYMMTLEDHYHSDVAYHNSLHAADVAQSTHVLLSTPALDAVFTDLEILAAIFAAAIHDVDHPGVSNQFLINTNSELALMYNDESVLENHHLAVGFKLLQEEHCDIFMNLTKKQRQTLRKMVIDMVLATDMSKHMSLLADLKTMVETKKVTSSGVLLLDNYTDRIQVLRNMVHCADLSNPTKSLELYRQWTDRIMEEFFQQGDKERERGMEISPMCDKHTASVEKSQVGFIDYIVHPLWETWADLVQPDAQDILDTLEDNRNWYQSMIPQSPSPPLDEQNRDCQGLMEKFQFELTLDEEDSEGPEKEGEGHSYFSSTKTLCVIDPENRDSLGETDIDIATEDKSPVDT
# Method in brief: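 Live HEK293 cells with a modified cyclic nucleotide-gated (CNG) channel report intracellular cAMP via membrane-potential dye fluorescence (ex 535/em 590 nm). Endogenous PDE-IV was targeted. Compounds were tested at up to 22.9 uM final; RO 20-1724 100 uM served as control.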
# [8] = Stat Signaling Pathway (AID 446; active means well fitted curve in either direction with a large enough effect, not every such curve was filed as active;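 further: ME-180 cervical cancer cells given 40 pM IL-6 alongside compound; SIE-controlled beta-lactamase reporter measured as 460/530 nm FRET emission ratio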); conditions: ME-180 SIE beta-lactamase reporter, IL-6 stimulated, 5 h
# Method in brief: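 Overnight-plated ME-180 cells bearing a STAT Inducible Element beta-lactamase reporter; 5 h co-exposure to compound and 40 pM IL-6; values normalized to 300 pM IL-6 and 125 nM JAK inhibitor controls.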
# [9] = target: Guanine nucleotide-binding protein G(i) subunit alpha-1 (Homo sapiens) (UniProt P63096); assay: qHTS Assay for Inhibitors of RGS12 GoLoco Motif Activity (Green Fluorophore) (AID 879);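 further: negative values mean loss of peptide binding seen as reduced polarization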
# Sequence of Guanine nucleotide-binding protein G(i) subunit alpha-1 (Homo sapiens) (P63096 whole entry, looked up): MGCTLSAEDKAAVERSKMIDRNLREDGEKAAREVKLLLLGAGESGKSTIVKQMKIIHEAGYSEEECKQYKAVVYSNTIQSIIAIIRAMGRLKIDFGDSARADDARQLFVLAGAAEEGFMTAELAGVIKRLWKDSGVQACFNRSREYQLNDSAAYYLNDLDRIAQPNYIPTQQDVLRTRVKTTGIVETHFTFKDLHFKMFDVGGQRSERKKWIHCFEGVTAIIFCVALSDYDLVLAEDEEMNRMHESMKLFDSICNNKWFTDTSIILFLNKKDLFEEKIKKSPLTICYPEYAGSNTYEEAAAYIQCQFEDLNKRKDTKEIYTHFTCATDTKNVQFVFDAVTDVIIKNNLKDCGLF
# Method in brief: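 A drop in FITC polarization marked displacement of the FITC-tagged RGS12 GoLoco peptide (10 nM) from Gαi1 (50 nM). Compounds were incubated 10 min at room temperature in Tris pH 7.5 buffer containing 150 mM NaCl, 0.1 mM GDP and 0.05% NP40; unlabeled peptide titration served as control.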
# [10] = target: Muscarinic acetylcholine receptor M1 (Rattus norvegicus) (UniProt P08482); assay: qHTS Assay for Antagonists of Acetylcholine Muscarinic M1 Receptor: Kinetic Measurement of Intracellular Calcium Response (AID 943); further: nearly all actives have a fitted effect of over 75% in size; further: potency means the concentration at half of the fitted maximal effect;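 on activity change, negative = inhibition: Fluo-4 calcium signal as peak divided by basal fluorescence over 4 min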
# Sequence of Muscarinic acetylcholine receptor M1 (Rattus norvegicus) (P08482 whole entry, looked up): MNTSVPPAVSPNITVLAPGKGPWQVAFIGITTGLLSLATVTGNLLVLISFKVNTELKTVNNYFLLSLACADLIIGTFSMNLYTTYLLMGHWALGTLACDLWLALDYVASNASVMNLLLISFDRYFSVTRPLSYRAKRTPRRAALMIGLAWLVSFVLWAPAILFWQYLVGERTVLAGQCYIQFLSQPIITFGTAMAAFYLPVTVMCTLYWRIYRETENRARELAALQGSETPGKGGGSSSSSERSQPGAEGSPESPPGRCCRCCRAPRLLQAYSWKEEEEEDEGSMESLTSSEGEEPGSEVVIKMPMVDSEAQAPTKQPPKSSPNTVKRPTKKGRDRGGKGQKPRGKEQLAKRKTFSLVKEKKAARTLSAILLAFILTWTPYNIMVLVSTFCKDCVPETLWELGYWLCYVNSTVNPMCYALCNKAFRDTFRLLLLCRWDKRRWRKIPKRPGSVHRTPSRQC
# Method in brief: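 Read-out: peak over basal Fluo-4 fluorescence, kinetic at 1 Hz for 4 min after EC80 carbachol (100 nM final). Rat M1-CHO cells, dye loaded 1 h at 37C, compound added 10 min before agonist.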
# [11] = target: Pyruvate kinase PKM (Homo sapiens) (UniProt P14618); assay: qHTS Assay for Activators of Human Muscle Pyruvate Kinase (AID 954; active means well fitted curve in the direction sought with a large enough effect, not every such curve was filed as active)
# Method in brief: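 Screening used highly purified human pyruvate kinase M2 under submaximal activity, with PEP at its Km and ADP below Km. After an hour at room temperature, ATP was read by luciferase luminescence.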
# [12] = target: alpha-glucosidase (Oryza sativa, rice) (UniProt Q653V4); assay: Counterscreen for Glucocerebrosidase Inhibitors: qHTS Assay for Rice alpha-Glucosidase at pH 5.0 (AID 997)
# Method in brief: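 Endpoint fluorogenic assay at pH 5.0: compounds (0.7 nM to 77 uM) titrated against 4 nM rice enzyme and 400 uM 4-MU-alpha-glucoside for 20 min at room temperature; NaOH/glycine stop, read ex 365/em 440 nm, Hill-fitted AC50.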
# [13] = qHTS Assay for Lipid Storage Modulators (AID 1519; calls by dose curve); conditions: Drosophila S3 cells, BODIPY lipid droplet/cell ratio, laser cytometry, cells loaded with oleic acid
# Method in brief: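 Cells seeded at 5,000 per well were treated with compounds over a concentration series and loaded with oleic acid (400 uM, as added). Lipid droplet fluorescence (488 nm excitation, 500-530 nm channel) was read by laser-scanning cytometry and normalized to 20 uM Triacsin C.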
# [14] = AP1 Signaling Pathway (AID 357; active means well fitted curve in either direction with a large enough effect, not every such curve was filed as active;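 further: ME-180 reporter cells stimulated with EGF at its EC50 level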); conditions: ME-180 (cervical carcinoma) AP-1-bla reporter, EGF-induced, beta-lactamase ratio, 5 h; at 38 µM (top of the series)
# Method in brief: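 Beta-lactamase reporter under AP-1 response element, ME-180 background. Stimulus: EC50 EGF. Compound exposure 5 h, 37 °C. Detection: CCF4, 2.5 h RT, 460/530 nm. Values: AC50 from titration.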
# [15] = target: Cytochrome P450 1A2 (Homo sapiens) (UniProt P05177); assay: p450-cyp1a2 (AID 410; calls by dose curve; further: potency means the concentration at half of the fitted maximal effect)
# Sequence of Cytochrome P450 1A2 (Homo sapiens) (P05177 whole entry, looked up): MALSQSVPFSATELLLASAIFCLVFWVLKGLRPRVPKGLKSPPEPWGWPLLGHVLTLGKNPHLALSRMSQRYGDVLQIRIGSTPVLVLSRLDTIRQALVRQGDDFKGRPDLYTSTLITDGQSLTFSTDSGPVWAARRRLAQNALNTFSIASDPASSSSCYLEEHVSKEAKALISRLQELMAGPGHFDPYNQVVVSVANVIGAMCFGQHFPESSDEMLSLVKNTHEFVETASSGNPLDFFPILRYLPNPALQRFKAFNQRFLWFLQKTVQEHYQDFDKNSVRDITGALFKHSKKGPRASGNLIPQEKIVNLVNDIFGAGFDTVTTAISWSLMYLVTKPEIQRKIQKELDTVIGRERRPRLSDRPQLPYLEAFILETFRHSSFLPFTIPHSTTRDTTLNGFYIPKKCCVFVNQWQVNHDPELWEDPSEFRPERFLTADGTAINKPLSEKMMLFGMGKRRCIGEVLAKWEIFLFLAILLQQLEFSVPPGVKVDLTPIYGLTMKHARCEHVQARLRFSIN
# Method in brief: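 20nM CYP1A2, 100uM Luciferin-ME (=Km), 100mM KPO4; cpd 10 min RT; +NADPH regen, 60 min RT; stop/detect 20 min; luminescence. Normalized to furafylline 57 uM = full inhibition.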
# [16] = NFAT Signaling Pathway (AID 444; active means well fitted curve in either direction with a large enough effect, not every such curve was filed as active;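 further: carbachol stimulus at about its EC50 of 1 µM final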); conditions: Jurkat NFAT-bla M1, carbachol, beta-lactamase ratio, 5 h; at 38 µM (top of the series)
# Method in brief: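 Jurkat cells with NFAT-driven β-lactamase reporter and co-expressed M1 receptor, stimulated with carbachol (final 1 uM, ~EC50), compound titration, 5 h at 37 °C. CCF4 loaded 1 h at RT; 460/530 nm ratio gave %activity and AC50.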
# [17] = target: Glucocorticoid receptor (Homo sapiens) (UniProt P04150); assay: GR-GFP Redistribution (AID 450;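 active means compounds whose dose series gives a full or clear partial fitted curve of increased nuclear translocation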; further: potency means the concentration at half of the fitted maximal effect); conditions: U2OS GR-GFP nuclear translocation, laser cytometry, 2 h
# Sequence of Glucocorticoid receptor (Homo sapiens) (P04150 whole entry, looked up, the tested form may be a part): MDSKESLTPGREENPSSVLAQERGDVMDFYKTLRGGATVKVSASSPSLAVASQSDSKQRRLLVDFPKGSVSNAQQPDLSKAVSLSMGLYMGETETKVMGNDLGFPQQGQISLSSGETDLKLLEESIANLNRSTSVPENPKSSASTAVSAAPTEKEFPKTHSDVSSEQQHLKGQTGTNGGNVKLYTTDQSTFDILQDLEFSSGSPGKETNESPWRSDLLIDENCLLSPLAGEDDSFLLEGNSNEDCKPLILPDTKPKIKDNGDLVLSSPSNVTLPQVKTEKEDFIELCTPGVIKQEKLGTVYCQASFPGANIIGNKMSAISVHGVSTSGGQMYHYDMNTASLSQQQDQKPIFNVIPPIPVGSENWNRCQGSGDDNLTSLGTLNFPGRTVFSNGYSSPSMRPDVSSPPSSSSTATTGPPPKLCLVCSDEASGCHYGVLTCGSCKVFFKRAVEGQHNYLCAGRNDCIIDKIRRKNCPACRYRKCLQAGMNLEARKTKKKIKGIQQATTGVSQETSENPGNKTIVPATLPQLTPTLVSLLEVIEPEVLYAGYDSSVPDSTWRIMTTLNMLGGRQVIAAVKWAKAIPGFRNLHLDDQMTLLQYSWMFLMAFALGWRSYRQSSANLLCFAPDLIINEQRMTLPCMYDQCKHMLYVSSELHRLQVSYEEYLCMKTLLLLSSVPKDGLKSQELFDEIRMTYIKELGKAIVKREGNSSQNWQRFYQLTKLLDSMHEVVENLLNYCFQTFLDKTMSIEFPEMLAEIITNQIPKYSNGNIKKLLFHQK
# [18] = target: Glucocorticoid receptor (Homo sapiens) (UniProt P04150); assay: GR-EFC Redistribution (AID 451; calls by dose curve; further: potency means the concentration at half of the fitted maximal effect); conditions: CHO-K1 GR-EFC translocation, beta-gal luminescence, 2 h
# Method in brief: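 CHO-K1 cells expressing nuclear EA and GR-ED fragments of b-gal; compounds titrated up to 46 uM final, 2 h at 37 C. GR nuclear translocation read as complemented b-gal luminescence after 1 h RT detection.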
# [19] = Confirmation and Secondary Assay for Modulators of Hemoglobin Beta Chain Splicing at IVS2 654 locus (AID 910);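 further: HeLa cells stably carrying EGFP split by mutant beta-globin IVS2-654 intron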
# Method in brief: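 HeLa cells stably expressing EGFP interrupted by β-globin IVS2-654 intron, seeded overnight in Opti-MEM/2% FCS, then treated 2 days at 37 °C. Restored splicing read as total peak GFP intensity per well by laser scanning cytometry (488 nm excitation, 500–520 nm emission); 500 nM antisense PNA as control.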
# [20] = Confirmation and Secondary Assay for Modulators of Hemoglobin Beta Chain Splicing at IVS2 705 locus (AID 930);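 further: HeLa cells stably expressing the EGFP-705 splicing reporter; GFP fluorescence per well restored by corrected splicing of the IVS2-705 intron in EGFP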
# Method in brief: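 Assay measures total GFP intensity per well in HeLa EGFP-705 cells after 2 days with compound; mis-splicing normally truncates EGFP, so fluorescence indicates corrected splicing.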
# [21] = target: Pyruvate kinase (Leishmania mexicana) (UniProt Q27686); assay: qHTS Validation Assay for Inhibitors of Leishmania Mexicana Pyruvate Kinase (AID 945)
# Sequence of Pyruvate kinase (Leishmania mexicana) (Q27686 2-499 E452W): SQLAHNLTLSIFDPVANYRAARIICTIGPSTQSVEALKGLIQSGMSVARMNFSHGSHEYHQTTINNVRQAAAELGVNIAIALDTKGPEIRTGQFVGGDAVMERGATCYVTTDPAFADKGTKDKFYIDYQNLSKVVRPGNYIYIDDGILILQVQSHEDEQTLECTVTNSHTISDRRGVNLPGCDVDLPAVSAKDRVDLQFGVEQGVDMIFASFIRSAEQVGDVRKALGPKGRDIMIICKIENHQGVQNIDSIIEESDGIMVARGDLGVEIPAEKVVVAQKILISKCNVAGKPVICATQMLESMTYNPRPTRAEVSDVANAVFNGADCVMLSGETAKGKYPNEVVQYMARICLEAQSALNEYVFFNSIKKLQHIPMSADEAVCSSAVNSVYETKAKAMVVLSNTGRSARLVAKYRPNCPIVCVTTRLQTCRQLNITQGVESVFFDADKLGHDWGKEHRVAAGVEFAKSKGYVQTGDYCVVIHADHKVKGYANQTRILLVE
# Method in brief: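 Pyruvate kinase activity of E451W LmPYK (0.2 nM) was followed as ATP output after 1 h at room temperature with 0.5 mM PEP and 0.1 mM ADP, detected by PKLight luminescence.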
# [22] = measured here: cell count channel max response
# [23] = measured here: lipid channel max response
compound,measurement,setting,value
COc1ccc2[nH]cc(CC(N)C(=O)O)c2c1 (configuration not stated),Potency,[1],inactive
same,Potency,[2],inactive
same,Potency,[3],inactive
same,Potency,[4],inactive
same,Potency,[5],inactive
CCN(CC)C[C@@H]1CCCCN1CC(=O)N1c2ccccc2C(=O)Nc2cccnc21,Potency,[6],inactive
same,Potency,[7],inactive
same,Potency,[1],inactive
same,Potency,[3],inactive
same,Potency,[4],inactive
same,Potency,[5],inactive
c1ccc(N2CCN(Cc3nc4ccccc4[nH]3)CC2)nc1,Potency,[1],inactive
same,Potency,[4],inactive
same,Potency,[5],inactive
Cc1ccc(/C(=C/CN2CCCC2)c2ccccn2)cc1,"activity, negative = inhibition",[8]; at 17.2 µM (top of the series),6.54% (inactive)
same,"activity, negative = inhibition",[8]; at 38 µM (top of the series),-0.742% (inactive)
same,Potency,[6],inactive
same,Potency,[7],inactive
same,outcome,[9],inactive
same,Potency,[10],1.26 µM (active)
same,outcome,[11],inactive
same,outcome,[12],inactive
same,"activity change, negative = inhibition",[13]; at 25.7 µM (top of the series),-1.93% (inactive)
same,"activity change, negative = inhibition",[13]; at 57.5 µM (top of the series),3.43% (inactive)
same,max response,[13]; [22],0.155% and 8.83%
same,max response,[13]; [23],-0.659% and 14%
same,Potency,[2],inactive
same,Potency,[3],inactive
same,Potency,[4],inactive
CC(=O)N[C@@H](C(=O)O)C(C)(C)SN=O,"activity change, negative = inhibition",[14],-1.8% (inactive)
same,Potency,[15],inactive
same,"activity change, negative = inhibition",[16],9.84% (inactive)
same,"activity, negative = inhibition",[8]; at 38 µM (top of the series),2.94% (inactive)
same,Potency,[17],> 46 µM (inactive)
same,Potency,[18],> 46 µM (inactive)
same,Potency,[6],inactive
same,Potency,[7],inactive
same,outcome,[9],inactive
same,outcome,[19],inactive
same,outcome,[20],inactive
same,Potency,[10],inactive
same,Potency,[21],inactive
same,outcome,[12],inactive
same,"activity change, negative = inhibition",[13]; at 57.5 µM (top of the series),9.07% (inactive)
same,max response,[13]; [22],15.4%
same,max response,[13]; [23],28.4%
same,Potency,[3],inactive
same,Potency,[4],inactive
CN1[C@H](CC(=O)c2ccccc2)CCC[C@H]1C[C@H](O)c1ccccc1,Potency,[15],15.8 µM (active)
same,"activity change, negative = inhibition",[13]; at 57.5 µM (top of the series),4.17% (inactive)
same,max response,[13]; [22],24.7%
same,max response,[13]; [23],29.8%
same,Potency,[2],inactive
same,Potency,[3],inactive
same,Potency,[4],inactive
COc1cc([C@@H]2c3cc4c(cc3[C@@H](O[C@@H]3O[C@H]5CO[C@@H](C)O[C@@H]5[C@@H](O)[C@H]3O)[C@@H]3COC(=O)[C@@H]23)OCO4)cc(OC)c1O,Potency,[6],inactive
same,Potency,[7],inactive
same,Potency,[4],inactive
same,Potency,[5],inactive
COc1cc(C=O)c([N+](=O)[O-])cc1OC,Potency,[1],inactive
same,Potency,[4],inactive
same,Potency,[5],inactive
